CASP6 VEID inh: human caspase-6 inhibitors, primary screen, biochemical, VEID-R110 fluorescence, single point, set 2 | P55212 | purified caspase-6, Z-VEID-R110 cleavage fluorescence | inhibition, % at 12.5 µM | actives 0.53% (n = 350,000);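 active = mean inhibition across replicates at least about 35%, with every replicate also reaching that limit, limit read from the data; inconclusive = only one of the two criteria met; inactive = neither criterion met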;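 also: 0% = median of neutral control wells and 100% = no fluorescence left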
HDAC3 inhib: HDAC3 deacetylase inhibitors, primary screen, biochemical, fluorescence, cell-free homogeneous. Histone deacetylase 3 (Homo sapiens), O15379. recombinant HDAC3, fluorogenic peptide/trypsin coupled. inhibition, % at 8.3 µM. actives 0.15% (n = 320,000). AID 2718, 2010; in the data active = inhibition above about 26%, passing the limit was not always enough; inconclusive = no clear call, values can overlap the other calls
C-LANA FP: inhibitors of KSHV C-LANA binding to DNA, primary screen, biochemical, fluorescence polarization, FAM-LBS DNA, MBP-C-LANA, single point; Kaposi's sarcoma herpesvirus LANA C-terminal domain (residues 932-1162) DNA binding; inhibition, % at 9 µM; actives 0.078% (n = 340,000); AID 504423, 2011;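 active = highest replicate inhibition at or above 60% at 9 µM, even if other replicates fall short; inactive = all replicates below 60% inhibition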;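 also: 0% = neutral control wells and 100% = 4 µM acridine orange control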
NSD2 inh: NSD2 histone methyltransferase inhibitors, primary screen, biochemical, AlphaScreen, single concentration, set 2; actives 0.54% (n = 310,000); Histone-lysine N-methyltransferase NSD2 (Homo sapiens), O96028; AID 743445, 2014; inhibition, % at 12.5 µM; NSD2 peptide methylation, 120 min; in the data active = inhibition above about 50%
Keap1-Nrf2 PPI: Keap1-Nrf2 protein-protein interaction inhibitors, primary screen, biochemical, fluorescence polarization, single point | AID 504523, 2011 | Kelch-like ECH-associated protein 1 (Homo sapiens), Q14145 | Keap1 Kelch-Nrf2 peptide fluorescence polarization, 1536-well | actives 0.15% (n = 340,000) | inhibition, % at 9.4 µM; in the data active = inhibition above about 12%; inconclusive = no clear call, values can overlap the other calls; inactive = below about 7.3%;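 also: human Keap1 Kelch domain with fluorescein labeled Nrf2 9mer peptide probe; 0% = neutral control wells and 100% = peptide positive control; higher means more block of Keap1 binding to Nrf2 peptide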
Target sequence (Q14145 whole entry, looked up, the tested form may be a part): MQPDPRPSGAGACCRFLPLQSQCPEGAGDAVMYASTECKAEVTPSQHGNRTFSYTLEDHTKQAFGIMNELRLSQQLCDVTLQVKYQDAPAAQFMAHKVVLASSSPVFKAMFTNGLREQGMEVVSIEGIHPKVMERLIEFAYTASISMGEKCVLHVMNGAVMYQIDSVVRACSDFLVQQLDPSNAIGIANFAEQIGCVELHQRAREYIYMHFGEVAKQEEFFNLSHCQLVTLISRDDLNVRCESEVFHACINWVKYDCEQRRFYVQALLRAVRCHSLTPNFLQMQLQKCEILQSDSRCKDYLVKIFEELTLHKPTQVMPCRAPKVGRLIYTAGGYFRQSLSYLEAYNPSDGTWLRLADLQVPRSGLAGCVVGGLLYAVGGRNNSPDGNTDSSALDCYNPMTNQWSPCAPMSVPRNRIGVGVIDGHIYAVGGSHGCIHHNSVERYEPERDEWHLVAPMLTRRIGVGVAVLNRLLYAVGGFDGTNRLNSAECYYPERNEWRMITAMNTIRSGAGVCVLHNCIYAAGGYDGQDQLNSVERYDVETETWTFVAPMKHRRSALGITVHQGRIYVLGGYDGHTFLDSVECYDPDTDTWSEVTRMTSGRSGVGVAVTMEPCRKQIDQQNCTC
Glyco luc inh: increase of ERlucT glycosylation luciferase signal, primary screen, N-linked glycosylation inhibitor project, D54 ERlucT cells, luminescence, set 2; AID 588692, 2011; reporter increase, % at 12.5 µM; D54 ERlucT glycosylation luciferase reporter, 24 h; percent of 100 nM tunicamycin response; actives 0.23% (n = 360,000);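 active = mean luciferase reporter signal, scaled so untreated is 0 and the glycosylation-blocking control 100, at or above a set limit in every replicate; inconclusive = mean reaches the limit but not every replicate does; inactive = mean below the limit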;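 also: luciferase carries N-glycosylation sites so blocking glycosylation raises the light; 0% = median of neutral control wells and 100% = median of 100 nM tunicamycin wells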
Alpha artifact: AlphaScreen signal interference with preloaded methylated product, dose response, artefact control for NSD2 inhibitor project, biochemical, cherry-picked samples; AID 1053174, 2014; shares compounds with NSD2 inh; AlphaScreen artifact counterscreen, preloaded methylated H4 peptide; actives 9.4% (n = 1,500); AC35, µM (titrated, usually from 10 µM), for the others: at the top dose activity change, negative = signal loss; call rule not given here
Active calls of the source: *; ? = inconclusive; . = no result shown; ! = a repeat was not active. This is a sample that favours compounds with a hit; in the whole collection about 1.1% have one here.

SMILES	CASP6 VEID inh	HDAC3 inhib	C-LANA FP	NSD2 inh	Keap1-Nrf2 PPI	Glyco luc inh	Alpha artifact
C[C@H](CO)N1C[C@H](C)[C@H](CN(C)C(=O)CN(C)C)Oc2ncc(C#Cc3cccnc3)cc2C1=O	3	.	.	.	.	.	.
O=C(Nc1ccccn1)c1ccc2c(=O)n3c(nc2c1)CCCCC3	10	-3	-3	61*	-2	-11	-1%
C[C@H]1CN([C@@H](C)CO)C(=O)Cc2cc(NC(=O)c3ccncc3)ccc2O[C@@H]1CN(C)CC1CCCCC1	2	.	.	.	.	.	.
O=C1C=C(N2CCCCC2)c2ccccc2C1=O	100*	-1	.	114*	.	-21	0%
CO[C@@H]1CN(C)C(=O)c2cc(NC(C)=O)ccc2OC[C@H](C)N(CCc2ccccc2)C[C@@H]1C	0	.	.	.	.	.	.
Cc1ccc(NC(=O)NCc2ccco2)cc1[N+](=O)[O-]	1	.	.	3	.	.	.
COc1ccc(C(=O)NCc2nnc(SCC(=O)Nc3cc(C)cc(C)c3)o2)cc1OC	.	10	0	75*	0	0	-3%
Nn1cnnc1N/N=C\c1ccc(-c2ccccc2[N+](=O)[O-])o1	10	.	0	98*	2	7	-5%
C[C@H](CO)N1C[C@H](C)[C@H](CN(C)C(=O)Nc2cccc3ccccc23)Oc2ccc(NC(=O)NC3CCCCC3)cc2C1=O	-2	.	.	.	.	.	.
CCN(CC)CCNC(=O)c1cc2cc(Br)ccc2s1	.	5	-4	56*	-3	-9	-4%
CCN1CCC(CNCc2cn(-c3ccc(OC)cc3)nc2-c2ccccc2Cl)C1 (stereo unspecified)	-78	2	0	75*	-1	-3	-4%
C[C@H](CO)N1C[C@H](C)[C@H](CN(C)C)OCCCC[C@H](C)Oc2ccc(NC(=O)C3CCCCC3)cc2C1=O	-1	.	.	.	.	.	.
CCOC(=O)c1ccc(CC(=O)c2oc3cc(O)ccc3c2C)o1	5	1	6	2	4	0	.
CN(C)CC(=O)N1[C@@H]2Cn3c(ccc(C4=CCCC4)c3=O)[C@H]1[C@@H](C(=O)NCC1CCCCC1)[C@@H]2CO	35	.	.	.	.	.	.
CCOc1ccccc1C1N=C(c2ccc(OC)cc2)CC(c2ccccc2O)N1 (stereo unspecified)	-1	-5	-2	-7	-5	7	.
CC(C)NC(=O)Nc1ccc2c(c1)CC(=O)N([C@@H](C)CO)C[C@H](C)[C@@H](CN(C)C(=O)Nc1ccccc1)O2	6	.	.	.	.	.	.
COc1cc2c(C#N)c(N3CCCC3)nc(N)c2c(N)n1	96*!	-1	-1	68*	-4	1	-2%
O=C(C[C@@H]1C[C@H]2c3cc(NC(=O)c4cccnc4)ccc3O[C@H]2[C@@H](CO)O1)NCc1ccccc1	-2	.	.	.	.	.	.
CCc1sc(C(=O)Nc2nc(C)cs2)cc1C	1	.	0	51*	-3	-11	-6%
COCC(=O)Nc1ccc2c(c1)C(=O)N(C)C[C@@H](OC)[C@@H](C)CN(Cc1cc(F)ccc1F)[C@@H](C)CO2	1	.	.	.	.	.	.
O=C(c1coc(=O)c(Br)c1)N1CCCc2ccccc21	.	1	77*	52*	-1	-2	-4%
Cn1nc(C(F)(F)F)c(/C=N/OC(=O)c2ccc(Cl)cc2)c1Cl	.	13	0	-2	7	0	.
COc1ccc2c3c([nH]c2c1)[C@@H](CO)N(C(=O)C1CCC1)CC31CN(Cc2cccc(F)c2)C1	4	.	.	.	.	.	.
C[C@H](NC(=O)c1nc[nH]c1C(=O)NCc1ccc(CNC(=O)OC(C)(C)C)cc1)C(=O)OC(C)(C)C	-2	?	-2	.	-5	-1	.
COc1ccc(-c2csc(N(CCCN(C)C)C(=O)c3ccccc3Cl)n2)cc1	-28	4	2	58*	-5	-13	-6%
SMILES	CASP6 VEID inh	HDAC3 inhib	C-LANA FP	NSD2 inh	Keap1-Nrf2 PPI	Glyco luc inh	Alpha artifact
O=C(CSc1nnc2ccccn12)NNC(=O)c1ccc([N+](=O)[O-])cc1	-1	.	0	86*	-1	-1	-4%
CCOc1ccc(C(=O)CN2CCN(S(=O)(=O)c3ccc(Cl)cc3)CC2)cc1	.	-1	1	-3	-2	1	.
Cc1ccccc1C1=C/C(=C(\SS/C(C(=O)c2ccc(OCC(=O)O)c(Cl)c2Cl)=C2\C=C(c3ccccc3C)SS2)C(=O)c2ccc(OCC(=O)O)c(Cl)c2Cl)SS1	46*	.	100*	53*	5	-5	5.2µM*
O=S(=O)(O)c1cccc2c(N=Nc3ccc(O)c4ncccc34)cccc12	21	3	48	66*	5	-1	-13%
Cc1ccc(-n2nc3c(=O)n(CC(=O)NCc4ccccc4)nc(C)c3c2C)cc1	0	-2	0	80*	-6	0	-1%
c1cc(-c2ccoc2)n2ccnc2c1	29	.	.	105*	.	-2	-1%
CC(C)CC[n+]1ccn(-c2nc3ccccc3nc2[N-]S(=O)(=O)c2ccccc2)c1	.	-7	0	3	1	-4	.
COC1=C(C)C(=O)C2=C(C1=O)C1C3CC4=C(C(=O)C(OC)=C(C)C4=O)C(CNC(=O)C(C)=O)N3C(C#N)C(C2)N1C (stereo unspecified)	19	.	-1	75*	-8	-20	-3%
O=C1C(Cl)=C(NCCN2CCCCC2)C(=O)c2ccccc21	.	9	0	58*	-1	-21	-4%
CCn1c(SCC(=O)c2ccc(O)c(O)c2)nnc1-c1ccccc1OC	.	7	12	88*	3	-3	-19%
CCCCn1c(NC(=O)c2ccc(Br)o2)c(S(=O)(=O)c2ccccc2)c2nc3ccccc3nc21	.	-24	0	104*	-7	0	1%
O=Nc1ccc(O)c2ncccc12	31	?	0	64*	-1	9	1%
Cc1ccc(C(=O)C2CCN(S(=O)(=O)c3ccc(C(=O)O)cc3)CC2)cc1	.	-1	-1	66*	1	3	-5%
COc1ccc(-n2nnnc2-c2cnc(N3CCCC3)nc2C(F)(F)F)cc1	.	15	-1	52*	4	3	2%
CO[C@@H]1CN(C)C(=O)c2ccc(NS(C)(=O)=O)cc2OC[C@@H](C)N(CCC(F)(F)F)C[C@@H]1C	0	.	.	.	.	.	.

Bioassay records as filed in PubChem.
